Pf apPOL block = Pf-apPOL inhibitors, biochemical, fluorescence. AID 1794808, 2022. Recombinant Pf-apPOL, molecular beacon fluorescence, 1.5 h. hit rate 0.25% among 210,000. inhibition, % at 10 µM
mHTT CaM bind = mutant huntingtin-calmodulin interaction inhibitors – biochemical, AlphaScreen, primary screen | inhibition, % at 15 µM | AID 1671202, 2021 | AlphaScreen His-mHTT/GST-CaM binding, luminescence | hit rate 3.6% among 190,000
Numbers stand for hits. Hits are enriched below; roughly 3.6% of the tested compounds scored in any of these assays. No stated cut-off is given here; in the data, active means inhibition above about 50%; inactive means the rest.

Screening Cc1cc([N+](=O)[O-])ccc1-c1ccc(/C=C2/NC(=O)NC2=O)o1 returned Pf apPOL block inactive and mHTT CaM bind 54.
`CC(=O)N1CCC2(CC1)N=C(c1ccc3c(c1)OCO3)CC(c1ccccc1O)N2` (centres undefined) gave Pf apPOL block inactive and mHTT CaM bind inactive.
Screening O=C(NCCC1CCN(S(=O)(=O)c2ccc(F)cc2)CC1)Nc1ccccc1 returned Pf apPOL block inactive and mHTT CaM bind inactive.
For Cc1ccccc1N1CCN(C(=O)c2cn3c(n2)CCCC3)CC1 the results were Pf apPOL block inactive and mHTT CaM bind inactive.
Screening Cc1ccc(NC(=O)N2CCC(CCOc3ccncc3)CC2)cc1 returned Pf apPOL block inactive and mHTT CaM bind inactive.
For Cc1nnsc1C(=O)N1CCN(Cc2nc3ccccc3[nH]2)CC1 the results were Pf apPOL block inactive and mHTT CaM bind inactive.
Screening CSCCC(C(=O)O)n1c(O)c(C2=c3cc(Br)ccc3=NC2=O)sc1=S (centres undefined) returned mHTT CaM bind 51.4.
Cc1sc2nc3c4ccccc4c(Sc4ccccc4)nn3c(=O)c2c1C was read as Pf apPOL block inactive and mHTT CaM bind inactive.
Screening CN(C)C(=O)COc1cc2oc(=O)c3c(c2cc1Cl)CCCC3 returned Pf apPOL block inactive and mHTT CaM bind inactive.
For C=CCN1C(=O)NC(=O)/C(=C/c2ccc(-c3ccc([N+](=O)[O-])cc3C)o2)C1=O the results were Pf apPOL block inactive and mHTT CaM bind inactive.
For CC(NC(=O)CCc1c[nH]c2ccccc12)c1ccccc1 (centres undefined) the results were Pf apPOL block inactive and mHTT CaM bind inactive.
Screening Cc1ccc(C)c(NC(=O)N2CCC(c3nc4cccnc4n3C)C2)c1 (centres undefined) returned Pf apPOL block inactive and mHTT CaM bind inactive.
For Clc1ccc(Nc2nc(-c3cccnc3)cs2)cc1 the results were Pf apPOL block inactive and mHTT CaM bind inactive.
Cc1nnc(NC(=O)c2csc(-c3cnccn3)n2)s1 was read as Pf apPOL block inactive and mHTT CaM bind inactive.
CC1(C)CC(=O)C2=C(C1)Nc1ccccc1NC2c1ccc(-c2ccc([N+](=O)[O-])cc2Cl)o1 (centres undefined) was read as Pf apPOL block inactive and mHTT CaM bind inactive.
O=C(/C=C1\Sc2ccccc2NC1=O)NCCCN1CCN(c2ccc(F)cc2)CC1 was read as Pf apPOL block inactive and mHTT CaM bind 74.0.
Screening CC(=O)c1ccc(NC(=O)c2ccc3nc(-c4ccco4)c(-c4ccco4)nc3c2)cc1 returned Pf apPOL block inactive and mHTT CaM bind 100.
Screening Cn1cc(Br)c(C(=O)Nc2ccc(Br)cc2)n1 returned Pf apPOL block inactive and mHTT CaM bind inactive.
For Cc1ccc2ccc(C(Nc3ccccn3)c3cccnc3)c(O)c2n1 (centres undefined) the results were Pf apPOL block inactive and mHTT CaM bind 73.0.
`O=C1CC(c2ccc(Cl)cc2)CC2=C1C(c1cccc([N+](=O)[O-])c1)Nc1ccccc1N2` (centres undefined) gave Pf apPOL block inactive and mHTT CaM bind 62.
`COc1ccc(CCNC(=O)C2c3ccccc3C(=O)N2C(C)c2ccccc2)cc1OC` (centres undefined) gave Pf apPOL block inactive and mHTT CaM bind inactive.
COc1ccccc1NS(=O)(=O)c1ccc(Cl)c(C(=O)Nc2ccc(Cl)cc2)c1 was read as Pf apPOL block inactive and mHTT CaM bind inactive.
`O=C1CN(C(=O)c2ccc(N3CCOCC3)c([N+](=O)[O-])c2)c2ccccc2N1` gave Pf apPOL block inactive and mHTT CaM bind inactive.
`COc1ccc2c(Cl)c(C(=O)Nc3cc(C)ccc3C)sc2c1Cl` gave Pf apPOL block inactive and mHTT CaM bind inactive.
Screening CC1CC(=O)N(c2ccc(NC3CCCc4ccccc43)c([N+](=O)[O-])c2)C1=O (centres undefined) returned Pf apPOL block inactive and mHTT CaM bind inactive.
COc1cc(C(=O)Nc2cccc(NC(=O)c3ccccc3)c2)cc(OC)c1OC was read as Pf apPOL block inactive and mHTT CaM bind 52.
For COc1ccc(CCNC(=O)N2CCN(Cc3nc4ccccc4[nH]3)CC2)cc1 the results were Pf apPOL block inactive and mHTT CaM bind 100.2.
Screening O=C(Nc1cccc2nsnc12)C1CCCN(c2cc(-n3cccn3)ncn2)C1 (centres undefined) returned Pf apPOL block inactive and mHTT CaM bind inactive.
For CCSc1ccccc1C(=O)Nc1nnc(-c2ccsc2)o1 the results were Pf apPOL block inactive and mHTT CaM bind 84.
Screening COc1ccc(Nc2nc(C(=O)Nc3ccc4c(c3)OCCO4)cs2)c(OC)c1 returned Pf apPOL block inactive and mHTT CaM bind 53.
For O=[N+]([O-])c1ccccc1/C=C/CN1CCN(c2cccc(Cl)c2)CC1 the results were Pf apPOL block inactive and mHTT CaM bind 59.3.
Screening COc1ccc(-c2c3c(=O)n(C)c(=O)n(C)c3cn2-c2ccccc2)cc1 returned Pf apPOL block inactive and mHTT CaM bind inactive.
`CCC(C)Nc1nc(-c2cc(OC)c(OC)c(OC)c2)nc2ccccc12` (centres undefined) gave Pf apPOL block 51.2 and mHTT CaM bind inactive.
CCc1ccccc1N(CC(=O)Nc1ccc(F)cc1F)S(=O)(=O)c1ccccc1 was read as Pf apPOL block inactive and mHTT CaM bind 81.
COc1ccc(CCNS(=O)(=O)c2ccc(C)cc2)cc1OC was read as Pf apPOL block inactive and mHTT CaM bind inactive.
For COc1cccc(C(=O)Oc2cc(C)[nH]c(=O)c2[N+](=O)[O-])c1OC the results were Pf apPOL block inactive and mHTT CaM bind inactive.
O=C(NCc1ccc2c(c1)OCO2)C1CCN(c2cccc(F)c2)C1=O (centres undefined) was read as Pf apPOL block inactive and mHTT CaM bind inactive.
`CC(C)CC1NC(=S)N(C)C1=O` (centres undefined) gave mHTT CaM bind inactive.
For c1ccc(N/N=C2/C/C(=N\Nc3ccccc3)c3ccccc32)cc1 the results were mHTT CaM bind 91.0.
`CCOC(=O)NNC(=S)Nc1ccccc1N1CCOCC1` gave Pf apPOL block inactive.
For Cc1c(Cl)cccc1-c1ccc(C(=O)Nc2ccccn2)o1 the results were Pf apPOL block inactive and mHTT CaM bind inactive.
Cc1ccc(C2=NN(C(=O)CN3CCCCC3)C(c3cccn3C)C2)cc1C (centres undefined) was read as Pf apPOL block inactive and mHTT CaM bind 91.
For Cn1cccc1C1CC(c2ccccc2Cl)=NN1C(=O)CN1CCOCC1 (centres undefined) the results were Pf apPOL block inactive and mHTT CaM bind inactive.
Screening O=C(O)c1cccc(NC2=CC(=NS(=O)(=O)c3cccs3)c3ccccc3C2=O)c1 returned Pf apPOL block inactive and mHTT CaM bind inactive.
CCCCC[C@@H](C)N1C[C@H](COCc2ccccc2)Oc2cc(N3CC[C@@H](O)C3)ccc2S1(=O)=O was read as Pf apPOL block inactive and mHTT CaM bind 57.5.
CCCCC[C@@H](C)N1C[C@@H](COCc2ccccc2)Oc2cc(N3CC[C@@H](O)C3)ccc2S1(=O)=O was read as Pf apPOL block inactive and mHTT CaM bind 99.
`Cc1cccc(-c2nc(CN3CCN(C(=O)CC(C)(C)C)CC3)no2)c1` gave Pf apPOL block inactive and mHTT CaM bind inactive.

Screening results from PubChem.
